The nature of assay [1]: qHTS assay to test for compound auto fluorescence at 535 nm (green) in HEK293 cells (AID 720680).
The nature of assay [2]: qHTS assay to test for compound auto fluorescence at 460 nm (blue) in HEK293 cell free culture (AID 720681). The method in brief:
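Test compounds were pinned into cell-free culture medium (DMEM with 10% FBS) and fluorescence was read directly at Ex/Em 405/460 nm. Signals were expressed as fluorescence equivalents of triamterene, with DMSO vehicle as control.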

A short description of assay [3]: qHTS assay to test for compound auto fluorescence at 535 nm (green) in HEK293 cell free culture (AID 720682). The method in brief: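 Steps: dispense DMEM/10% FBS into empty wells; pin in compound or DMSO; measure fluorescence at 485/535 nm. Values are fluorescein equivalents.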
The nature of assay [4]: qHTS assay to test for compound auto fluorescence at 590 nm (red) in HEK293 cell free culture (AID 720683). Summed up: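 Tox21 10K library compounds were pinned into cell-free DMEM with 10% FBS and fluorescence was read at excitation 540 nm. Activity is expressed as Rose Bengal sodium equivalency.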
Assay [5] in a line: qHTS assay to test for compound auto fluorescence at 590 nm (red) in HepG2 cell free culture (AID 720684). The method in brief: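 Readout: intrinsic compound fluorescence at 590 nm emission after 540 nm excitation, scaled to Rose Bengal sodium. Matrix was cell-free MEM with 10% FBS; DMSO vehicle wells served as control.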
Assay [6] is described as follows: qHTS assay to test for compound auto fluorescence at 460 nm (blue) in HepG2 cell free culture (AID 720685). The method in brief:
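Cell-free plates of MEM plus 10% FBS received 23 nL compound or DMSO vehicle; blue-channel (405/460 nm) intensity scored against triamterene as reference fluorophore.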

Assay [7] is described as follows: qHTS assay to test for compound auto fluorescence at 535 nm (green) in HepG2 cell free culture (AID 720686).
The nature of assay [8]: qHTS assay to test for compound auto fluorescence at 460 nm (blue) in HepG2 cells (AID 720687). Summed up:
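Cells (2,000/well in MEM with 10% FBS) attached overnight at 37 C, then were exposed to compound or DMSO for 1 hr at 37 C, 5% CO2. Fluorescence read at Ex/Em 405/460 nm, expressed as triamterene-equivalent signal.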

Assay [9] addresses Glucocorticoid receptor (Homo sapiens) (UniProt P04150). The assay is described as follows: qHTS assay to identify small molecule agonists of the glucocorticoid receptor (GR) signaling pathway (AID 720691; active = well fitted activation curve with a large enough effect in the signal ratio in the repeat runs, not every such curve was filed as active; the % refers to the signal ratio). The method in brief:
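Compounds in DMSO, alongside positive controls, were added to GR-bla HeLa reporter cells and incubated 18 h at 37 C; GRE-driven beta-lactamase was detected by fluorescence after 2 h with FRET substrate at room temperature.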

For assay [10] the target is unchanged. The assay is described as follows: qHTS assay to identify small molecule antagonists of the glucocorticoid receptor (GR) signaling pathway (AID 720692; active = well fitted inhibition curve with a large enough effect in the signal ratio in the repeat runs, not every such curve was filed as active; the % refers to the signal ratio). Summed up: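 In a 1536-well cell format, compounds were added 4 h after seeding GR-bla HeLa cells, together with dexamethasone at 5 nM final; reporter activity was measured by FRET-substrate fluorescence following 18 h at 37 C.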

Assay [11] can be described thus: qHTS assay to identify small molecule antagonists of the glucocorticoid receptor (GR) signaling pathway - cell viability counter screen (AID 720693). Note: nearly all actives have a fitted effect of over 55% in size.
A short description of assay [12]: qHTS assay for identifying genotoxic compounds that show differential cytotoxicity against isogenic chicken DT40 cell lines with known DNA damage response pathways - Rev3 mutant cell line (AID 743014). Note: nearly all actives have a fitted effect of over 55% in size. Note: potency is the fitted concentration of half-maximal effect.
The nature of assay [13]: qHTS assay for identifying genotoxic compounds that show differential cytotoxicity against isogenic chicken DT40 cell lines with known DNA damage response pathways - Rad54/Ku70 mutant cell line (AID 743015). Note: nearly all actives have a fitted effect of over 60% in size. Note: potency is the fitted concentration of half-maximal effect.
Assay [14] is described as follows: qHTS assay to identify small molecule antagonists of the androgen receptor (AR) signaling pathway - cell viability counter screen (AID 743033; note: nearly all actives have a fitted effect of over 45% in size; note: potency is the fitted concentration of half-maximal effect).
A short description of assay [15]: qHTS assay to identify small molecule antagonists of the androgen receptor (AR) signaling pathway using the MDA cell line - cell viability counter screen (AID 743041; note: nearly all actives have a fitted effect of over 45% in size). The method in brief:
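qHTS viability read-out; MDA-kb2 AR-luc; R1881-stimulated; 16 h exposure at 37C, 0% CO2; CellTiter-Fluor, 30 min; fluorescence intensity.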

Assay [16] in a line: qHTS assay for identifying genotoxic compounds that show differential cytotoxicity against isogenic chicken DT40 cell lines with known DNA damage response pathways - wild type cell line (AID 743012). Note: nearly all actives have a fitted effect of over 60% in size. Summed up:
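Viability of DNA repair-proficient chicken DT40 cells was assessed by CellTiter-Glo luminescence following 40 h compound exposure at 37 C/5% CO2.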

Values joined by “and” are separate entries in the source; they are usually repeats but may differ in a detail not shown here. Equal entries are not always repeated. Records with an inconclusive call do not appear. Some structures have more than one record in an assay (separate samples or runs), and their calls can disagree. Active and inactive are the calls of the source. Unless noted, calls come from the whole dose curve; as a rule, active = well fitted curve in the direction sought with a large enough effect in the repeat runs; inconclusive = weak or mixed curves; inactive = no such curve, though single readings can be large; an effect the other way counts as inactive or inconclusive.

For 15 molecules, outcome and Potency results are on record in PubChem BioAssay (Tox21).

Glucocorticoid receptor (Homo sapiens), sequence (P04150 whole entry, looked up): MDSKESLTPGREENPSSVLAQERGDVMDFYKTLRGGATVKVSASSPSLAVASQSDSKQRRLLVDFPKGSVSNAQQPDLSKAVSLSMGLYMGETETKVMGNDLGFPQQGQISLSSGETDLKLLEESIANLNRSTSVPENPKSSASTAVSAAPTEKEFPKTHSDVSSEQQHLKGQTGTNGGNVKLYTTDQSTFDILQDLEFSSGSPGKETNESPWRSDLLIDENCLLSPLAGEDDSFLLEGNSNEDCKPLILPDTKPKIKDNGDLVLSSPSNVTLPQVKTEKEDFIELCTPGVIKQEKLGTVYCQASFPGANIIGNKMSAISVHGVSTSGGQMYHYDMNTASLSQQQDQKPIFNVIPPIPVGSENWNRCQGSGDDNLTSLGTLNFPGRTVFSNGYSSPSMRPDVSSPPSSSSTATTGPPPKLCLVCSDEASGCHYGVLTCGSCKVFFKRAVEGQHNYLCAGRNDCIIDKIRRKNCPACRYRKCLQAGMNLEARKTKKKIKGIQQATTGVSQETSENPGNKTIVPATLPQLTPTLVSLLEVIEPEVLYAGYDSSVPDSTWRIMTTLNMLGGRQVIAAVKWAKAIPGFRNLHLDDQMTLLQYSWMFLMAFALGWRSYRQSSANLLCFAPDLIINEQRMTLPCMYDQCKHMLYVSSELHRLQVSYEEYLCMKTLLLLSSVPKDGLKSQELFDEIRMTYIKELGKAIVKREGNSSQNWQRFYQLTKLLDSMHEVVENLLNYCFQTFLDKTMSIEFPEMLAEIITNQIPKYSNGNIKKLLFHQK

For `O=c1nc(O)n(Cl)c(=O)n1Cl`, the outcome in assay [1], in assay [2], in [3], in assay [4], in assay [5] and in assay [6] was inactive. Further, the molecule was classed as inactive in assay [7], in assay [8] and in assay [9]. The Potency result in assay [10], in [11], in assay [12], in assay [13], in assay [14] and in [15] was “inactive” in each case.

As to `COc1ccc(N)cc1`, the molecule was classed as inactive in [1], in [2], in [3], in assay [4], in assay [5] and in assay [6]. The call in assay [7], in [8] and in [9] was inactive. Besides, the Potency entry in assay [10], in assay [11], in [14] and in assay [15] was “inactive” in each case. In addition, the Potency in assay [12] was 60.6 µM (active) and 45.4 µM (active); in assay [13] it was 53.5 µM (active) and 60.6 µM (active) and inactive.

On to `O=c1[nH]c(=O)n(Cl)c(=O)n1Cl`, for which the molecule was classed as inactive in [1], in assay [2], in assay [3], in assay [4], in assay [5] and in assay [6]. Moreover, the molecule was classed as inactive in assay [7], in [8] and in [9]. Moreover, the Potency entry in [10], in assay [11], in assay [16], in assay [12], in assay [13] and in assay [14] was “inactive” throughout. In [15], the Potency result was “inactive”.

`C1CCC(NC2CCCCC2)CC1`: the outcome in assay [1], in [2], in assay [3], in assay [4], in assay [5] and in [6] was inactive. For the same molecule, the result in assay [7], in assay [8] and in [9] was inactive. Also, the Potency result in assay [10], in assay [11], in assay [12], in assay [13], in assay [14] and in [15] was “inactive” each time.

Regarding `Nc1ccccc1`, the outcome in assay [1], in assay [2], in assay [3], in assay [4], in assay [5] and in [6] was inactive. Further, the call in assay [7], in [8] and in assay [9] was inactive. The Potency result in [10], in [11], in assay [16], in [12], in assay [13] and in [14] was “inactive” each time. For the same molecule, in assay [15], the Potency result is “inactive”.

Take `C[N+](C)(C)Cc1ccccc1`: the call in assay [1], in assay [2], in [3], in assay [4], in assay [5] and in assay [6] was inactive. For the same molecule, the call in assay [7], in [8] and in assay [9] was inactive. For the same molecule, the Potency result in assay [10], in [11], in [12], in [13], in assay [14] and in assay [15] was “inactive” throughout.

On to `O=P1(N(CCCl)CCCl)NCCCO1` (stereo unspecified), for which the molecule was called inactive in assay [1], in [2], in [3], in assay [4], in assay [5] and in assay [6]. The molecule was classed as inactive in assay [7], in assay [8] and in assay [9]. Also, the Potency entry in [10], in assay [11], in assay [12], in [13], in [14] and in assay [15] was “inactive” throughout.

In the case of `C=CCOC(Cn1ccnc1)c1ccc(Cl)cc1Cl` (stereo unspecified), the molecule was called inactive in assay [1], in assay [2], in assay [3], in assay [4], in [5] and in [6]. Besides, the molecule was classed as inactive in assay [7], in assay [8] and in [9]. Also, the Potency result in assay [10], in assay [11] and in assay [15] was “inactive” in each case. Moreover, the Potency is 21.1 µM (active) and 27.4 µM (active) and 12.2 µM (active) in [12]; 21.1 µM (active) and 43.4 µM (active) and 13.7 µM (active) in assay [13]; “inactive and 49.1 µM (active)” in [14].

With `CCNc1nc(Cl)nc(NCC)n1`, the molecule was called inactive in [1], in assay [2], in [3], in assay [4], in assay [5] and in [6]. The result in assay [7], in [8] and in assay [9] was inactive. Besides, the Potency entry in assay [10], in [11], in assay [12], in assay [13], in assay [14] and in assay [15] was “inactive” in each case.

For `CCCCCCCCCCCCOS(=O)(=O)O`, the molecule was called inactive in assay [1], in assay [2], in [3], in assay [4], in assay [5] and in [6]. The result in [7], in assay [8] and in assay [9] was inactive. Besides, the Potency result in assay [10], in [11], in assay [12], in [13], in [14] and in [15] was “inactive” in each case.

In the case of `OCCOc1ccccc1`, the molecule was called inactive in [1], in assay [2], in assay [3], in [4], in assay [5] and in [6]. The molecule was called inactive in assay [7], in assay [8] and in assay [9]. Moreover, the Potency result in assay [10], in assay [11], in [12], in assay [13], in assay [14] and in assay [15] was “inactive” throughout.

On to `Nc1ccc(-c2ccc(N)cc2)cc1`, for which the molecule was classed as inactive in assay [1], in [2], in assay [3], in [4], in [5] and in [6]. Further, the molecule was classed as inactive in assay [7], in assay [8] and in assay [9]. The Potency entry in [10], in [11], in assay [14] and in assay [15] was “inactive” in each case. Besides, the Potency in assay [12] was 61.1 µM (active).

As to `O=[N+]([O-])O`, the outcome in assay [1], in [2], in [3], in [4], in assay [5] and in assay [6] was inactive. Besides, the outcome in assay [7], in assay [8] and in assay [9] was inactive. Moreover, the Potency result in assay [10], in assay [11], in assay [14] and in assay [15] was “inactive” each time. Moreover, the Potency entry in assay [12] was “inactive and 9.43 µM (active)”; in assay [13], “inactive and 29.8 µM (active)”.

As to `CC(Cl)(Cl)C(=O)O`, the molecule was called inactive in assay [1], in [2], in [3], in assay [4], in [5] and in assay [6]. The outcome in assay [7], in assay [8] and in [9] was inactive. Moreover, the Potency result in [10], in assay [11], in assay [12], in [13], in assay [14] and in [15] was “inactive” in each case.

As for `Nc1ccc(Cl)cc1`, the call in assay [1], in [2], in assay [3], in assay [4], in [5] and in [6] was inactive. For the same molecule, the outcome in assay [7], in [8] and in [9] was inactive. The Potency result in [10], in assay [11], in assay [12], in [13], in [14] and in assay [15] was “inactive” each time.
